Source: PubChem BioAssay AID602137 (NMMLSC, 2011)
Values without a mark were called inactive.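 Rule for the calls: active = EC50 at most 10 µM with percent response changing by at least 30% across doses, from a valid fit; inactive = the rest.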

Assay: GST-GSH bead binding interference, SAR follow-up, counter-screen for Rab7 GTPase inhibitor project, biochemical, flow cytometry beads, round 1 (AID 602137)
Conditions: GST-GFP on GSH beads; series mostly up to 100 µM; percent response (bead binding): at the top concentration

SMILES	percent response (bead binding) [%]
CCOC(=O)c1c(NC(=S)Nc2ccccc2)sc2c1CC(C)(C)OC2	107
CC1(C)Cc2c(sc(NC(=O)Cc3ccccc3)c2C(=O)O)CO1	104
O=C(C#Cc1ccccc1)c1cccc([N+](=O)[O-])c1	105
CN1CCc2c(sc(NC(=O)Nc3ccc(F)cc3)c2C(=O)O)C1	91.8
CC1(C)Cc2c(sc(NC(=S)NC(=O)c3ccccc3F)c2C(=O)O)CO1	95.3
CC1Cc2c(sc(NC(=S)NC(=O)c3ccccc3)c2C(=O)O)CO1 (configuration not stated)	98.8
COc1ccc(C2CC(c3ccccc3)=NN2c2ccc(S(N)(=O)=O)cc2)cc1 (configuration not stated)	103
CC1(C)Cc2c(sc(NC(=S)NC(=O)c3ccc(Br)cc3)c2C(=O)O)CO1	95.1
CCOC(=O)c1c(NC(=O)Nc2ccc(F)cc2)sc2c1CCN(C)C2	105
O=C(NC(=S)Nc1sc2c(c1C(=O)O)CCOC2)c1ccccc1	98.4
CC1(C)Cc2c(sc(NC(=S)NC(=O)c3cccc(Br)c3)c2C(=O)O)CO1	93.9
CC1(C)Cc2c(sc(NC(=O)NC(=O)c3ccccc3)c2C(=O)O)CO1	104
